Experiment [1] addresses Lysosomal acid glucosylceramidase (Homo sapiens) (UniProt P04062). Put plainly: Glucocerebrosidase-p2 (AID 348; in the data active = potency below about 10 µM; note: potency is the fitted concentration of half-maximal effect). Particulars: purified GBA, blue fluorogenic substrate, 40 min. In short, it runs like this: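 Compounds titrated from 0.6 nM upwards against 0.2 nM enzyme in pH 5.9 citric acid/KH2PO4, taurocholate, tween-20; blue fluorogenic substrate 80 uM, 40 min room temperature, stopped and read Ex 365/Em 440 for AC50.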

Experiment [2] can be described thus: AP1 Signaling Pathway (AID 357; active = well fitted curve in either direction with a large enough effect, not every such curve was filed as active; note: % is set by controls: 0 for no effect and ±100 for the full control effect). Particulars: ME-180 AP-1-bla reporter, EGF-induced, beta-lactamase ratio, 5 h; at 7.69 µM (top of the series) unless noted. In short, it runs like this:
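ME-180 cells with beta-lactamase reporter under AP-1 response element, stimulated with EC50 EGF; compounds tested in titration series, 5 h at 37 °C. CCF4 substrate added 2.5 h at room temperature; 460/530 nm emission ratio gave %activity and AC50.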

Experiment [3] is described as follows: NFAT Signaling Pathway (AID 444; active = well fitted curve in either direction with a large enough effect, not every such curve was filed as active;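 note: carbachol stimulus at about its EC50 of 1 µM final; % is set by controls: 0 for no effect and ±100 for the full control effect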). Particulars: Jurkat NFAT-bla M1, carbachol, beta-lactamase ratio, 5 h; at 7.69 µM (top of the series) unless noted. The gist of the method:
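Jurkat cells carrying an NFAT-driven β-lactamase reporter and co-transfected muscarinic M1 receptor were treated with compound plus carbachol (1 uM final, an EC50 level) for 5 h at 37 °C. CCF4 loading followed for 1 h at RT; 460/530 nm ratio gave %activity.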

Experiment [4] in a line: Stat Signaling Pathway (AID 446; active = well fitted curve in either direction with a large enough effect, not every such curve was filed as active;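 note: ME-180 cervical cancer cells given 40 pM IL-6 alongside compound; SIE-controlled beta-lactamase reporter measured as 460/530 nm FRET emission ratio; % is set by controls: 0 for no effect and ±100 for the full control effect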). Particulars: ME-180 SIE beta-lactamase reporter, IL-6 stimulated, 5 h; at 7.69 µM (top of the series) unless noted. In short, it runs like this: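 Reporter line: ME-180 cervical carcinoma, SIE-beta-lactamase. Treatment: compound with 40 pM IL-6, 5 hrs, 37 C, in low-serum OPTI-MEM with 10 mM HEPES pH 7.3. Detection: 460/530 nm fluorescence.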

In experiment [5] the target is Glucocorticoid receptor (Homo sapiens) (UniProt P04150). Kind of experiment: GR-GFP Redistribution (AID 450;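 active = compounds whose dose series gives a full or clear partial fitted curve of increased nuclear translocation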; note: potency is the fitted concentration of half-maximal effect). Particulars: U2OS GR-GFP nuclear translocation, laser cytometry, 2 h.
Glucocorticoid receptor (Homo sapiens), sequence (P04150 whole entry, looked up): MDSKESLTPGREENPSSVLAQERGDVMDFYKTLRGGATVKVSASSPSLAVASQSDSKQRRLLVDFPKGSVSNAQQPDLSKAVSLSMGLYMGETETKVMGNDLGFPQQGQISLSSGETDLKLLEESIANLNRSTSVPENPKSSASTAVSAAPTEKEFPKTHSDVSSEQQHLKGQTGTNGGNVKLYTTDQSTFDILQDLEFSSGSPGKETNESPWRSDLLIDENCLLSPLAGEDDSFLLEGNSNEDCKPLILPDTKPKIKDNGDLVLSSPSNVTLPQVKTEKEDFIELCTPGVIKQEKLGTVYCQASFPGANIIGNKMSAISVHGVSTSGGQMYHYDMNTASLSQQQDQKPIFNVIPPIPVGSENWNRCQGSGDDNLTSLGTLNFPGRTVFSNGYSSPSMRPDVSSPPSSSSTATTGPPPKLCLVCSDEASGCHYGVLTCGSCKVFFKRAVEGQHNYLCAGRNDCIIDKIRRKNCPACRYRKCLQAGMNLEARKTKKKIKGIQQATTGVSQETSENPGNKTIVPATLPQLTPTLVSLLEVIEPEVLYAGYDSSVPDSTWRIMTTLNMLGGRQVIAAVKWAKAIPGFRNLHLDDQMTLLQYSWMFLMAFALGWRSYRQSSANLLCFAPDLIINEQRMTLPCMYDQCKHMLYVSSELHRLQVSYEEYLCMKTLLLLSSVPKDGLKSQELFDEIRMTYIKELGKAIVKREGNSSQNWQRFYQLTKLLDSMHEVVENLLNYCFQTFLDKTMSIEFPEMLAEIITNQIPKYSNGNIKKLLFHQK
For experiment [6] the target is unchanged. Kind of experiment: GR-EFC Redistribution (AID 451; calls by dose curve; note: potency is the fitted concentration of half-maximal effect). Particulars: CHO-K1 GR-EFC translocation, beta-gal luminescence, 2 h. In short, it runs like this:
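CHO-K1 cells stably expressing nuclear-localized β-gal enzyme acceptor and GR fused C-terminally to the enzyme donor fragment; ligand-driven nuclear translocation restores β-gal by complementation. Compounds titrated up to 46 uM final, 2 h at 37 °C; luminescence read.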

Experiment [7] addresses Mitogen-activated protein kinase 10 (Mus musculus) (UniProt Q61831). Kind of experiment: JNK3 AlphaScreen Assay (AID 530; active = well fitted curve in either direction with a large enough effect, not every such curve was filed as active;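 note: kinase came from lysate of stimulated human HepG2 cells; signal reports phosphorylation of biotinylated GST-cJun 1-79 at Ser73 with 10 µM ATP; % is set by controls: 0 for no effect and ±100 for the full control effect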). Particulars: JNK3 lysate, c-Jun phosphorylation; series mostly up to 57.1 µM. In short, it runs like this:
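JNK3 came from HepG2 lysates pre-activated with IL-1beta and TNF-alpha and phosphorylated biotinylated GST-cJun (1-79) at 10 uM ATP, pH 7.6, room temperature. Compounds were titrated. AlphaScreen signal used anti-phospho-cJun (Ser73) antibody.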

The target in experiment [8] is 3',5'-cyclic-AMP phosphodiesterase 4B (Homo sapiens) (UniProt Q07343). Kind of experiment: qHTS Assay for Inhibitors of PDE-IV (AID 607; active = well fitted activation curve with a large enough effect in the main read-out, with a control signal flat, not every such curve was filed as active; note: % of control where 0% means no effect). Particulars: HEK293 ACTOne CNG channel cells, membrane potential fluorescence; series mostly up to 22.9 µM. The gist of the method:
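Cell-based read-out of cAMP via a modified cyclic nucleotide-gated channel and membrane potential dye (535/590 nm) in HEK293 cells expressing PDE4 endogenously. Compounds tested up to 22.9 uM final; 100 uM RO 20-1724 reference.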

Experiment [9] can be described thus: qHTS Assay for Lipid Storage Modulators (AID 1519; calls by dose curve). Particulars: Drosophila S3 cells, BODIPY lipid droplet/cell ratio, laser cytometry, cells loaded with oleic acid; for activity change, negative = inhibition: at 57.5 µM (top of the series). The gist of the method: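 Cells seeded at 5,000 per well were treated with compounds over a concentration series and loaded with oleic acid (400 uM, as added). Lipid droplet fluorescence (488 nm excitation, 500-530 nm channel) was read by laser-scanning cytometry and normalized to 20 uM Triacsin C.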

The target in experiment [10] is Dual specificity protein kinase CLK4 (Homo sapiens) (UniProt Q9HAZ1). Kind of experiment: qHTS Assay for Inhibitors of CDC-like Kinase 4 (Kinase-Glo Assay) (AID 1770). Note: % is set by controls: 0 for no effect and ±100 for the full control effect; nearly all actives have a fitted effect of over 65% in size. Particulars: recombinant Clk4, Kinase-Glo ATP depletion luminescence; series mostly up to 66.7 µM. In short, it runs like this:
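Clk4 25 nM, RS peptide 100 uM, ATP 1 uM, pH 7.5 Tris, 10 mM MgCl2, 2.5 mM DTT; 4.5 h RT; ATP depletion read by Kinase-Glo luminescence.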

Experiment [11] shares this target. Put plainly: qHTS Assay for Inhibitors of CDC-like Kinase 4 (ADP-Glo Assay) (AID 1771). Note: % is set by controls: 0 for no effect and ±100 for the full control effect; nearly all actives have a fitted effect of over 70% in size. Particulars: recombinant CLK4, ADP-Glo luminescence; series mostly up to 80 µM. In short, it runs like this:
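Clk4 (25 nM) was incubated 1 hr at room temperature with 100 uM RS repeat peptide and 1 uM ATP in buffer with 2 mM MgCl2, 0.5 mM EGTA, 2.5 mM DTT. ADP formed was quantified by ADP-Glo luminescence.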

The target is the same in experiment [12]. Put plainly: qHTS Assay for Inhibitors of CDC-like Kinase 4 (ADP-FP Assay) (AID 1795).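 Note: recombinant human CLK4 phosphorylating RS repeat peptide at 1 µM ATP; % is set by controls: 0 for no effect and ±100 for the full control effect; nearly all actives have a fitted effect of over 60% in size.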 Particulars: Transcreener ADP fluorescence polarization; series mostly up to 50 µM. In short, it runs like this: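 Kinase activity was followed as ADP output, converted from fluorescence polarization with a calibration curve. Reactions ran one hour at low ATP (1 uM) with RS peptide substrate.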

The target in experiment [13] is Ubiquitin carboxyl-terminal hydrolase 1 (Homo sapiens) (UniProt O94782). Kind of experiment: Inhibitors of USP1/UAF1: Pilot qHTS (AID 504865).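 Note: rhodamine fluorescence freed from ubiquitin-rhodamine substrate followed over time; top concentration of the series differs between compounds; % is set by controls: 0 for no effect and ±100 for the full control effect; nearly all actives have a fitted effect of over 35% in size.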 Particulars: purified USP1/UAF1, Ub-rhodamine cleavage fluorescence; series mostly up to 54.9 µM. In short, it runs like this:
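Enzyme-free wells gave the negative control, while test wells held 1nM USP1/UAF1 preincubated with compound for 15 min at room temperature. Ub-Rho at 150nM final started the reaction, and fluorescence at 480/540 nm was recorded kinetically.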

A short description of experiment [14]: Primary qHTS for small molecule stabilizers of the endoplasmic reticulum resident proteome: Secreted ER Calcium Modulated Protein (SERCaMP) assay (AID 1508630). Note: % is set by controls: 0 for no effect and ±100 for the full control effect. Particulars: SH-SY5Y GLuc-SERCaMP (Gaussia luciferase released on ER calcium loss) secretion, thapsigargin, luminescence; series mostly up to 38.4 µM. In short, it runs like this: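 GLuc-SERCaMP-expressing SH-SY5Y cells, pretreated 16 h with compound, are challenged with thapsigargin to empty ER calcium stores; after 4 h, coelenterazine is added directly to the medium and luminescence is imaged.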

The mark [15] stands for this setting: measured here: cell count channel max response.
Where [16] appears, read: measured here: lipid channel max response.

The values that follow come from PubChem BioAssay (NCATS).

Records with an inconclusive call do not appear. Active and inactive are the calls of the source. Unless noted, calls come from the whole dose curve; as a rule, active = well fitted curve in the direction sought with a large enough effect; inconclusive = small, poorly fitted or top-dose-only effect, or another doubt; inactive = no such curve, though single readings can be large; an effect the other way counts as inactive or inconclusive.

Dual specificity protein kinase CLK4 (Homo sapiens), sequence (Q9HAZ1 whole entry, looked up): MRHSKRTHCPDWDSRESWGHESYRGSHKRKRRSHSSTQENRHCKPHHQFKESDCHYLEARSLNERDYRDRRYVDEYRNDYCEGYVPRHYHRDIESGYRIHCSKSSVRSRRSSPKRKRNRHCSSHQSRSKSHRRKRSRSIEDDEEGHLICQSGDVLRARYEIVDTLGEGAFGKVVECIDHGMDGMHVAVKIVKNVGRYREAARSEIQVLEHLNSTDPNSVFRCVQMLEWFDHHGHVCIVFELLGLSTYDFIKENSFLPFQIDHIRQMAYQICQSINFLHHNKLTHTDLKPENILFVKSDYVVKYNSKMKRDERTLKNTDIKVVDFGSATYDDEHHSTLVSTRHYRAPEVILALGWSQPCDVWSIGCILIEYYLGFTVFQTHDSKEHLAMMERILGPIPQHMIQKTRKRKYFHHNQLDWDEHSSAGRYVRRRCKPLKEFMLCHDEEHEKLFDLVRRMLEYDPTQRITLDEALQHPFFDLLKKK
Lysosomal acid glucosylceramidase (Homo sapiens), sequence (P04062 whole entry, looked up): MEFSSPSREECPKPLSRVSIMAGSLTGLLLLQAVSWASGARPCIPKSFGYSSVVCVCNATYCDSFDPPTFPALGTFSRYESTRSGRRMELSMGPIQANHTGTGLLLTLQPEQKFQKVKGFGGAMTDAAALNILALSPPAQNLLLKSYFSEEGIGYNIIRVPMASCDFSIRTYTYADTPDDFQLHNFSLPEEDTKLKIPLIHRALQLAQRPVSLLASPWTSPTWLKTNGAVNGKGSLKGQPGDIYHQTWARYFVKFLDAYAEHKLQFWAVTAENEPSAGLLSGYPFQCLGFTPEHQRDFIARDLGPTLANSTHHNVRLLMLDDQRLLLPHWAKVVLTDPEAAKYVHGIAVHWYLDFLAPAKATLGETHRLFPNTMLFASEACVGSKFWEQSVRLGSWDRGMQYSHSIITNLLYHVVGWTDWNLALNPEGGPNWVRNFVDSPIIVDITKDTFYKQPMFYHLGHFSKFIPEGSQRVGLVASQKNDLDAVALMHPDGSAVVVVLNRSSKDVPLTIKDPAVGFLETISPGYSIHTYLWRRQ
Ubiquitin carboxyl-terminal hydrolase 1 (Homo sapiens), sequence (O94782 whole entry, looked up): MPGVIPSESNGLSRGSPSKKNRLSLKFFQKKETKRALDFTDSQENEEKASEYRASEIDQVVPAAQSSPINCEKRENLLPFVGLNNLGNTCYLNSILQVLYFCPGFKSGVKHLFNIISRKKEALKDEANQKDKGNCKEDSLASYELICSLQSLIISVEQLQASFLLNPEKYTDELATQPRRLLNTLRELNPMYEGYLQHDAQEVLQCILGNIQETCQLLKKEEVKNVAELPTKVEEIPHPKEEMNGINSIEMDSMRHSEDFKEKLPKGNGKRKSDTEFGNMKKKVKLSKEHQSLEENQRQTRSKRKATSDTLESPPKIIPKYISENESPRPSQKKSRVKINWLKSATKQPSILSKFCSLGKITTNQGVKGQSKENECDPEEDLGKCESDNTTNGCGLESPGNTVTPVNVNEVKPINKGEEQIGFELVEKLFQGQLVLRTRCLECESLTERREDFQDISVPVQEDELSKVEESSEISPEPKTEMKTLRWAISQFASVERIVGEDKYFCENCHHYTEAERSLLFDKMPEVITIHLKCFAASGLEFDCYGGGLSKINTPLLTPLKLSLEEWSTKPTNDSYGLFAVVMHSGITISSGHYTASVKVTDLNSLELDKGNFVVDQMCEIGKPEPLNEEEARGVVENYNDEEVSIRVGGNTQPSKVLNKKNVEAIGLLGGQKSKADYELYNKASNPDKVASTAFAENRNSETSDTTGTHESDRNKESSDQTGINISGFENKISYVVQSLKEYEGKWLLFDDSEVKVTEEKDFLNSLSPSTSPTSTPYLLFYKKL
3',5'-cyclic-AMP phosphodiesterase 4B (Homo sapiens), sequence (Q07343 whole entry, looked up): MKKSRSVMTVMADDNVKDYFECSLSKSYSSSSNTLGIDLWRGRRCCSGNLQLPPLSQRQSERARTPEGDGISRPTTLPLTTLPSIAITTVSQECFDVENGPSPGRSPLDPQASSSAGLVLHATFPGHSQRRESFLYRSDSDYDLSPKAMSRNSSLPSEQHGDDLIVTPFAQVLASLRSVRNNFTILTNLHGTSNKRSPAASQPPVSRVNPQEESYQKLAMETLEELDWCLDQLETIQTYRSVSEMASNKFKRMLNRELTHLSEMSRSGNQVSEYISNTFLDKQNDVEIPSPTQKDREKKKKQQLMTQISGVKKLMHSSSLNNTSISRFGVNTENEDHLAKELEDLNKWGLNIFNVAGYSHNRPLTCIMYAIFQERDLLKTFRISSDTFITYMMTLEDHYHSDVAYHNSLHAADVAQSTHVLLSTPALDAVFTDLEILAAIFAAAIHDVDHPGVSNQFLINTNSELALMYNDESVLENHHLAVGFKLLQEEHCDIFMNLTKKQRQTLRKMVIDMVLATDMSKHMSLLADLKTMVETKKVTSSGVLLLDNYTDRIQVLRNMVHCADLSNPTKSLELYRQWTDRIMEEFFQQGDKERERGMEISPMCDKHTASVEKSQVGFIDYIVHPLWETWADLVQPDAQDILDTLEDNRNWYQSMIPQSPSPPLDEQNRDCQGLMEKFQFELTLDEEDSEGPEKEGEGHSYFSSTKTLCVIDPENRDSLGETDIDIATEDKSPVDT

`COc1cccc(Cn2c(=O)c(-c3ccc(F)cc3)nc3cnc(N(C)C)nc32)c1`: the results for the Potency in [1], in [5] and in [6] were > 11.4 µM (inactive), > 9.22 µM (inactive) and > 46 µM (inactive), respectively. Further, the activity change, negative = inhibition was 12% (inactive) in [2], 9.76% (inactive) in [3] and 7.91% (inactive) in [9]. The activity, negative = inhibition in [4] was -3.48% (inactive). For the same compound, the compound was called inactive in [7]. The Potency entry in experiment [8], in experiment [10], in experiment [11], in experiment [12], in experiment [13] and in experiment [14] was “inactive” throughout. Besides, the values for the max response in [9] (setting [15]) and in [9] (setting [16]) were 20.9% and 28.6%, respectively.
As for `CCNc1ncc2nc(-c3ccc(Cl)cc3)c(=O)n(CCC#N)c2n1`, the figures for the Potency in experiment [1], in experiment [5] and in [6] were > 11.4 µM (inactive), > 9.22 µM (inactive) and > 46 µM (inactive), respectively. Further, the activity change, negative = inhibition in experiment [2] is 8.5% (inactive); in [3], -14.8% (inactive); in experiment [9], 8.4% (inactive). Moreover, the activity, negative = inhibition in experiment [4] is 14.5% (inactive). Moreover, the compound was called inactive in [7]. Besides, the Potency result in experiment [8], in experiment [10], in [11], in [12], in experiment [13] and in experiment [14] was “inactive” throughout. In addition, the max response in experiment [9] (setting [15]) stood at 15.3%; in experiment [9] (setting [16]), 24.2%.
`O=c1c(-c2cc(F)cc(F)c2)nc2cnc(N3CCOCC3)nc2n1Cc1cccs1`: the Potency was > 11.4 µM (inactive) in [1], > 9.22 µM (inactive) in [5] and > 46 µM (inactive) in experiment [6]. Also, the activity change, negative = inhibition in experiment [2] is 6.66% (inactive); in [3], 22.7% (inactive); in experiment [9], 3.39% (inactive). Besides, the activity, negative = inhibition in experiment [4] was 6.69% (inactive). In addition, in experiment [7], the outcome was inactive. The Potency entry in [8], in experiment [10], in experiment [11], in experiment [12], in experiment [13] and in [14] was “inactive” in each case. In addition, the max response turned out to be 18.1% in experiment [9] (setting [15]) and 23.4% in [9] (setting [16]).
Consider `Cc1ccccc1-c1cc(N2CCN(C)CC2)ncn1`, for which the figures for the Potency in experiment [1], in [5] and in experiment [6] were > 11.4 µM (inactive), > 46 µM (inactive) and > 46 µM (inactive), respectively. Further, the activity change, negative = inhibition in [2] was -0.925% (inactive); in experiment [3], -7.69% (inactive); in experiment [9], -4.37% (inactive). For the same compound, in experiment [4], the activity, negative = inhibition was -0.251% (inactive). Besides, the outcome in [7] was inactive. Also, the Potency entry in [8], in [10], in experiment [11], in experiment [12], in [13] and in experiment [14] was “inactive” throughout. The max response in experiment [9] (setting [15]) was 3.49%; in [9] (setting [16]), -4.04%.
`Cc1cnc(CNc2ccnc(-c3ccccc3CN(C)C)n2)cn1`: the Potency in [1] was > 11.4 µM (inactive); in [5], > 46 µM (inactive); in experiment [6], > 46 µM (inactive). The activity change, negative = inhibition in experiment [2] was 10.8% (inactive); in experiment [3], -5.1% (inactive); in [9], 5.8% (inactive). Also, the activity, negative = inhibition in experiment [4] is 12.3% (inactive). Besides, the compound was called inactive in [7]. The Potency result in [8], in experiment [10], in experiment [11], in [12], in experiment [13] and in [14] was “inactive” each time. The max response in experiment [9] (setting [15]) turned out to be 23.9%; in experiment [9] (setting [16]), 27.5%.
Consider `CNc1ncncc1-c1c(C)noc1C`, for which the results for the Potency in experiment [1], in experiment [5] and in [6] were > 11.4 µM (inactive), > 46 µM (inactive) and > 46 µM (inactive), respectively. The values for the activity change, negative = inhibition in experiment [2], in experiment [3] and in experiment [9] were -14.2% (inactive), -0.793% (inactive) and 7.32% (inactive), respectively. Further, the activity, negative = inhibition in experiment [4] was 11.7% (inactive). In experiment [7], the compound was called inactive. The Potency result in experiment [8], in experiment [10], in [11], in experiment [12], in experiment [13] and in experiment [14] was “inactive” each time. Further, the values for the max response in experiment [9] (setting [15]) and in experiment [9] (setting [16]) were 37% and 45.6%, respectively.
